Measurements published in PubChem BioAssay (NCI).
About 83,000 compounds went through this panel and 20% of them were active in at least one assay; those are over-represented in the sample as a whole.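 Negative percent growth values reflect cell death: -40 means 40% of the cells present at the start died, and -100 means all died.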 Unmarked numbers belong to inactive results. The source made the active and inactive calls. Rule for the calls: active = growth percent below 10; inactive = the rest.

Tested on: HL-60(TB) leukemia
Assay: NCI-60 one-dose screen, 48 h (100 = growth as untreated, 0 = no growth, -100 = all killed)
Details: 10 µM unless noted

| SMILES | growth |
| --- | --- |
| C/C(=C(/c1ccc(Cl)cc1)c1ccc(OCCCN(C)C)cc1)c1ccc(Cl)cc1 | 72.9% |
| CCCCCCCCCCCCCCCC(=O)O[C@@H]1[C@@H](O)[C@@H](O)C([C@H](NC(=O)[C@@H]2C[C@@H](CCC)CN2C)[C@H](C)Cl)O[C@@H]1SC (stereo not given in full) | 98.6% |
| COc1ccc(-c2nn(-c3ccccc3)cc2/C=C/C(=O)OCc2cn(-c3ccc(F)c(Cl)c3)nn2)cc1 | 83.3% |
| CCN1CCN(Cc2ccc(NC(=O)c3nc4ccc5[nH]ncc5c4c4c3CCCC4)cc2C(F)(F)F)CC1 | -59% (active) |
| O=C(/C=C/C12c3ccccc3C(c3ccccc31)C1C(=O)NC(=O)C12)c1ccc(Br)cc1 (stereo not given) | 2.14% (active) |
| COc1ccc(/C=C/C(=O)OCC(=O)NNC(=O)c2ccccc2)cc1OC | 72.2% |
| Nc1cccc(Cl)c1N | 79% |
| O=C(Nc1ccccc1[N+](=O)[O-])c1ccc(Cl)c(Cl)c1 | 90.2% |
| N#CCCCCCn1c2ccccc2c2c3c(c4c5ccccc5[nH]c4c21)C(=O)N(O)C3=O | -46% (active) |
| NC[C@@H]1O[C@H](O[C@@H]2[C@@H](CO)OC(O[C@@H]3[C@@H](O)[C@H](N)C[C@H](N)[C@H]3OC3O[C@H](CN)[C@@H](O)[C@H](O)[C@H]3N)[C@@H]2O)[C@H](N)[C@@H](O)[C@@H]1O (stereo not given in full) | 94.7% |
| CCN(CC)c1ccc(N=Nc2cc(Cl)ccc2Cl)c(NC(=O)CCC(=O)O)c1 | 119% |
| CCOC(=O)C(=O)CC(=O)c1ccccc1 | 95.5% |
| C[C@@H]1N=C(c2ccc3ccccc3n2)Nc2nc3ccccn3c2C1=O | 97.6% |
| Cc1ccc(Nc2nc(N)nc(CSCC(=O)NN)n2)cc1 | 20.5% |
| CCOC(=O)c1c(NC(=O)c2ccc(C(C)(C)C)cc2)sc2cc(O)ccc12 | 67% |
| c1ccc(-c2nnc(-c3c[nH]c4ncccc34)s2)cc1 | 98.4% |
| N=c1c2c(=O)n3c(nc2nc2sc4ccc(Cl)cc4n12)-c1ccccc1Sc1ccccc1-3 | 4.46% (active) |
| Cc1cc(C)n(CC(=O)Nc2ccc(-c3nc4ccccc4s3)cc2)n1 | 103% |
| CC(=O)c1ccccc1NC(=O)C(C)(c1ccccc1)c1ccccc1 | 94.3% |
| Cc1ccc(C(=O)c2oc3ccc4c(C)cc(=O)oc4c3c2C)cc1 | 7.9% (active) |

| SMILES | growth |
| --- | --- |
| C=CCOc1ccc2c(c1)CC[C@@H]1[C@@H]2CC[C@]2(C)C(=O)/C(=N/O)C[C@@H]12 | -28.4% (active) |
| COC(=O)[C@]12CC[C@@H](C)[C@H](C)[C@@H]1C1=CC[C@@H]3[C@@]4(C)C(C=O)=C[C@@](C)(COC(=O)c5ccco5)[C@@H]4C(=O)C[C@@]3(C)[C@]1(C)CC2 | 10.1% |
| COc1cc2cc(Oc3ccc(NC(=O)c4ccccc4)cc3)c(C)nc2cc1OC | 100% |
| BrC1=C(Br)C(Br)(Br)C(Br)=C1Br | 27.4% |
| N#Cc1c(N2CCNCC2)nc2sc3cc(Cl)c(Cl)cc3n2c1=N | 89% |
| COc1ccc(/C=C/C(=O)Nc2cc(/C=C\c3cc(OC)c(OC)c(OC)c3)cc(OC)c2OC)cc1OC | -38.1% (active) |
| Cc1ccc(OCCOCCOCCOCCOc2ccc(C)n(O)c2=S)c(=S)n1O | -7.44% (active) |
| Fc1ccc(C2CC(c3cccc(Nc4ccncc4)c3)=NN2c2ccccc2)cc1 (stereo not given) | -19.5% (active) |
| CCN(CC)CC(=O)N(CC)c1ccc(C)c(Cl)c1 | 71.7% |
| NC(=O)c1ccc2nc3c(n2c1)C(=O)C(=O)c1ccccc1-3 | -42.2% (active) |
| Cc1[nH]n(C(=O)c2ccncc2)c(=O)c1N=Nc1ccc(O)c(C(=O)O)c1 | 53.4% |
| N#Cc1nc(-c2cccc(Br)c2)cc(-c2ccc(Nc3nc(N4CCCCC4)nc(N4CCCCC4)n3)cc2)c1N | -16.4% (active) |
| NC(=O)c1ccc(-c2c3ccccc3cc3c2ccc2ccccc23)cc1 | 15.6% |
| CC12CCC3C4(C)COC(c5ccco5)OC4CCC3(C)C1CC(C1=CCOC1=O)O2 (stereo not given) | 98.3% |
| Cn1cc(-c2ccc3occ(-c4cccc(-c5ccncc5)c4)c3n2)cn1 | 2.9% (active) |
| O=C(Nc1ccc(Oc2ccc(F)cc2)c(Cl)c1)c1cnccn1 | 21.4% |
| CN(C)c1ccc2nc3ccc(=[N+](C)C)c([N+](=O)[O-])c-3sc2c1 | 2.66% (active) |
| CC(C)OC(=O)Nc1cc(F)ccc1F | 94.7% |
| CCCCCCn1c(-c2ccc(C(=O)O/N=C(\N)c3ccc4ccccc4c3)cc2)nc(-c2ccccc2)c1-c1ccccc1 | 2.97% (active) |
| CC1(C)CC(=O)C=C(N)C1 | 71.8% |
